From PubChem BioAssay AID1671192 (National Center for Advancing Translational Sciences (NCATS), 2021)
Records with an inconclusive call do not appear. A number with no mark means an inactive call. The call rests on the fitted dose curve; in most records, active means well fitted curve in the direction sought with a large enough effect; inconclusive means small, poorly fitted or top-dose-only effect, or another doubt; inactive means no such curve, though single readings can be large or run the other way.

Target: Polyunsaturated fatty acid lipoxygenase ALOX15 (Homo sapiens) (UniProt P16050)
Sequence (P16050 whole entry, looked up): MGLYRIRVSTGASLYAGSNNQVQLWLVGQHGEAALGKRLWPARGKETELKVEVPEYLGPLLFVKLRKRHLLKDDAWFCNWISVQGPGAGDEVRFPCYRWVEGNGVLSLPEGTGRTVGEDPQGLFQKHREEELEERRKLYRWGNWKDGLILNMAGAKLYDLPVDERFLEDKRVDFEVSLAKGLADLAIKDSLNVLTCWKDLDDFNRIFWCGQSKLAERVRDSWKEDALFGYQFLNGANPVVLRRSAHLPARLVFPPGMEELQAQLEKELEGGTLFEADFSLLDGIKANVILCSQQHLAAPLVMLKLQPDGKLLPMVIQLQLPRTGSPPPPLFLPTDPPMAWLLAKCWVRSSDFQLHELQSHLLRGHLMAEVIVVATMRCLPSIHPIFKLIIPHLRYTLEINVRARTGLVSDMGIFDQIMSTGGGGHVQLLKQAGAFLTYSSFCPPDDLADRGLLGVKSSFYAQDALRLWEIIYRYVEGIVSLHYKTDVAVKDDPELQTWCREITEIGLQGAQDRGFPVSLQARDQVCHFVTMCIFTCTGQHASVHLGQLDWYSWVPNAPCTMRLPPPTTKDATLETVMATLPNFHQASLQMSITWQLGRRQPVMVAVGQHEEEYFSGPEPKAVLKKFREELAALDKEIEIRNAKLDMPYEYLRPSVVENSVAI
Test: Counterscreen qHTS for inhibitors of human arachidonate 12S-lipoxygenase (ALOX12): ALOX15 Assay; further: 0% is about no effect
Details: purified ALOX15 enzyme activity; series mostly up to 110 µM; activity change, negative = inhibition: at the top concentration
Summary of the method: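 Xylenol orange–ferric complex formation, read as the 573 nm to 405 nm absorbance ratio, tracks product from 50 uM arachidonic acid turned over for 30 min at RT. Enzyme is 40 nM ALOX15, pH 7.5 HEPES buffer, compound-preincubated 15 min.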

| Structure (SMILES) | activity change, negative = inhibition |
| --- | --- |
| CCCC(=O)N1Cc2ccccc2CC2(CCCCN2Cc2ccccn2)C1 (configuration not stated) | 47.5% |
| Cc1cc(C(=O)NC2CCNCC2)c2c(C3CCNCC3)noc2n1 | 1.65% [at 146 µM] |
| CN(C)C(=O)N1Cc2ccccc2OC2(CCN(C(=O)Cc3cnc[nH]3)CC2)C1 | 9.22% |
| Cc1cc(C(=O)NCc2cccs2)c2c(C3CCNC3)noc2n1 (configuration not stated) | -7.35% [at 146 µM] |
| O=C(N1CCCCC1)N1CCCC(c2nnc3n2CCNC3)C1 (configuration not stated) | 7.4% [at 146 µM] |
| O=C1NCc2ccccc2CC12CCN(Cc1c(F)cccc1Cl)CC2 | -31.6% |
| Cc1ccc(C(=O)N2CCn3c(nnc3C3CCNCC3)C2)cc1 | -0.421% [at 146 µM] |
| C[S+](=O)([O-])N1CC2(Cc3ccccc3NC2=O)C1 | 0.0174% [at 146 µM] |
| CNC(C)c1cccc(OC)c1 (configuration not stated) | -2.15% [at 233 µM] |
| O=C(c1ccccc1)N1CCn2c(nn(-c3cccc(Cl)c3)c2=O)C1 | -14.8% [at 146 µM] |
| O=C1NCc2ccccc2CC12CCN(Cc1ccc(F)cc1O)C2 (configuration not stated) | -3.81% [at 146 µM] |
| CN1CC(=O)N(C2CCCNCC2)Cc2c(NCc3cccs3)ncnc21 (configuration not stated) | -19.1% |
| O=C(c1ccc2c(c1)OCO2)N1CCC(c2nnc3n2CCNC3)CC1 | -26% |
| COc1cccc(N2C(=O)NC(=NC3CCCC3)C23CCN(Cc2ccsc2)C3)c1 (configuration not stated) | -47.3% |
| FC(F)(F)c1ccc(N2C3CCC2CN(Cc2cccs2)C3)cc1 | -29.5% [at 146 µM] |
| CCOc1ccc(CN2CCC3(Cc4ccccc4CNC3=O)C2)cc1 (configuration not stated) | -15.1% [at 146 µM] |
| Cc1ccsc1CN1CCC2(Cc3ccccc3CNC2=O)C1 (configuration not stated) | 11.6% [at 146 µM] |
| COCCCNC(=O)c1cc(C2CC2)nc2c1c(C1CCCN1)nn2-c1ccccc1 (configuration not stated) | 0.477% |
| O=C1Nc2ccccc2CC12CN(CC1CCCC1)C2 | 52% [at 146 µM] |

| Structure (SMILES) | activity change, negative = inhibition |
| --- | --- |
| c1ccc(NCCN2CCCC2)cc1 | -6.97% [at 233 µM] |
| NCC(=O)N1Cc2ccccc2CC12CCCN(C(=O)c1ccccc1)C2 (configuration not stated) | 3.09% |
| CCc1nc2c(c(-c3ccc(OC)cc3)n1)CCN(Cc1cccc3ccccc13)CC2 | -18.7% |
| COc1ccc(CC(=O)N2Cc3ccccc3CC23CCCN(C(=O)CCCN)C3)cc1 (configuration not stated) | -8.16% |
| O=C1NCc2ccccc2CC12CCCN2Cc1ccc(Br)cc1 (configuration not stated) | -9.25% |
| COc1ccccc1C(=O)N1CCn2c(nnc2C2CCNCC2)C1 | -4.23% [at 146 µM] |
| c1cc2c(cc1OC1CN(CC3CCCCC3)C1)OCO2 | -4.23% [at 146 µM] |
| NCc1ccc(-c2ccc(F)cc2)cc1 | 16.7% [at 146 µM] |
| COc1cccc(N2C(=O)NC(=NC3CCCCC3)C23CCN(C(=O)c2ccccc2OC)C3)c1 (configuration not stated) | -28.5% |
| Cc1ccc2nc(C3CCN(Cc4ccc(-c5cccs5)cc4)CC3)[nH]c(=O)c2c1 | -12% |
| CNC1CCOc2ccccc21 (configuration not stated) | -17.1% [at 146 µM] |
| CN1CC(=O)N(C2CCCNCC2)Cc2c1ncnc2N1CCC(C#N)CC1 (configuration not stated) | -15.6% |
| Cn1ncc2c(C(=O)NCCc3ccc(Cl)cc3)cc(-c3ccc([S+](C)(=O)[O-])cc3)nc21 | -20.8% |
| CC(=O)NCCC(=O)N1Cc2ccccc2CC2(CCCCN2CC2CCNC2)C1 (configuration not stated) | -25.7% |
| Cc1cc(Cl)ccc1-c1cccc(C=O)c1 | 8.77% [at 146 µM] |
| CC(C)NC(=O)NC1CC2(CCN(C(=O)Cc3ccc(O)cc3)CC2)c2ccccc21 (configuration not stated) | -18.7% |
| CN1CC(=O)N(C2CCNCC2)Cc2c1ncnc2N(C)Cc1ccc(F)cc1 | -13.5% |
| COc1ccc(-c2cc(C(=O)NCC3CC3)c3c(C4CCNC4)noc3n2)cc1 (configuration not stated) | -24.2% |
